# In publication PMC5540273 (PLoS ONE, 2017):
# How the values were obtained:
# Conditions in all cases: concentration: 1 μM, replicates: in singlicate; n = 1
# CSNK1G1 = tested on: CSNK1G1
# CSNK1G2 = tested on: CSNK1G2
# CSNK1G3 = tested on: CSNK1G3
# CSNK2A1 = tested on: CSNK2A1
# CSNK2A2 = tested on: CSNK2A2
# CTK = tested on: T1, CTK
# T1 construct: gene MATK
# DAPK1 = tested on: DAPK1
# DAPK2 = tested on: DAPK2
# DAPK3 = tested on: DAPK3
# DCAMKL1 = tested on: T2, DCAMKL1
# T2 construct: gene DCLK1
# DCAMKL2 = tested on: T3, DCAMKL2
# T3 construct: gene DCLK2
# DCAMKL3 = tested on: T4, DCAMKL3
# T4 construct: gene DCLK3
# DDR1 = tested on: DDR1
# DDR2 = tested on: DDR2
# DLK = tested on: T5, DLK
# T5 construct: gene MAP3K12
# DMPK2 = tested on: T6, DMPK2
# T6 construct: gene CDC42BPG
# DMPK = tested on: DMPK
# DRAK1 = tested on: T7, DRAK1
# T7 construct: gene STK17A
# DRAK2 = tested on: T8, DRAK2
# T8 construct: gene STK17B
# DYRK1A = tested on: DYRK1A
# 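Note: KINOMEscan kinase panel screen.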
Compound,%Inh (CSNK1G1) [%],%Inh (CSNK1G2) [%],%Inh (CSNK1G3) [%],%Inh (CSNK2A1) [%],%Inh (CSNK2A2) [%],%Inh (CTK) [%],%Inh (DAPK1) [%],%Inh (DAPK2) [%],%Inh (DAPK3) [%],%Inh (DCAMKL1) [%],%Inh (DCAMKL2) [%],%Inh (DCAMKL3) [%],%Inh (DDR1) [%],%Inh (DDR2) [%],%Inh (DLK) [%],%Inh (DMPK2) [%],%Inh (DMPK) [%],%Inh (DRAK1) [%],%Inh (DRAK2) [%],%Inh (DYRK1A) [%]
COc1cccc(-c2ccc3c(NC(=O)C4CC4)n[nH]c3n2)c1 [SB-710903],0,0,10,0,79,0,0,0,13,21,0,6,0,52,72,0,0,2,4,52
CN(C)S(=O)(=O)c1cc(-c2ccc3nccc(-c4cccc(S(N)(=O)=O)c4)c3c2)cnc1N [GSK1669921],22,0,33,11,4,12,0,8,3,28,6,0,100,5,0,0,10,0,0,37
O=C(O)C(F)(F)F.O=C(O)C(F)(F)F.O=c1[nH]ccc2nc(N[C@@H]3CCCNC3)nc(Nc3ccc(S(=O)(=O)N4CCOCC4)cc3)c12 [GSK2177277],96.3,98.8,99.2,98.7,98.9,69,98.2,98.1,99.3,98.1,100,99.5,18,82,95.6,92.7,99.7,98.4,94,84
c1ccc(Oc2ccc(Nc3ccnc4cc(-c5ccc(CNCCN6CCOCC6)o5)ccc34)cc2)nc1 [GW567145],2,0,13,0,18,0,0,2,18,20,0,0,0,50,49,0,0,2,54,0
Cc1ccc(C)c(NC(=O)NC2CCN(c3ccnc(Nc4ccc(F)cc4)n3)C2)c1 (stereo not shown) [GSK1379720],0,15,12,0,0,0,0,0,0,6,0,3,0,25,0,0,0,10,0,10
C[C@@H]1CC[C@@H](C(=O)Nc2ccccc2)CN1c1cc(-c2ccc3c(N)n[nH]c3c2)nc(N)n1 [GSK2286062],13,8,14,54,7,0,0,23,20,7,17,0,1,22,17,0,0,18,0,3
COc1cccc(C(=O)Nc2cccc(Oc3ccc4nc(NC(=O)C5CC5)cn4n3)c2)c1,13,0,30,0,17,0,0,4,9,20,17,49,100,99.7,18,27,0,0,24,0
CCS(=O)(=O)c1ccc(OC)c(Nc2nccc(-c3c(-c4cccc(NC(=O)c5c(F)cccc5F)c4)nn4ncccc34)n2)c1 [GSK326180],15,4,15,0,0,0,9,0,9,3,0,1,90,8,0,78,0,0,1,12
COc1cc(Nc2nccc(N3CCC(NC(=O)c4cc5ccccc5s4)C3)n2)cc(OC)c1OC (stereo not shown) [GSK1379760],9,13,8,27,0,0,54,20,1,13,14,0,0,39,31,5,0,0,0,0
Nc1n[nH]c2cnc(-c3ccccc3)cc12 [SB-642124],4,0,3,21,27,0,24,0,27,13,0,10,2,18,19,0,31,44,0,91.4
CN1CCN(Cc2cccc(-c3ccc4c(Nc5ccc(Oc6ccccc6)cc5)ccnc4c3)c2)CC1 [GW578342],18,1,2,0,0,0,100,6,25,13,1,59,9,33,41,0,0,10,0,1
Cl.Cl.NCC(NC(=O)c1cc(-c2ccccc2)c(-c2ccnc3[nH]ccc23)s1)c1ccccc1 (stereo not shown) [GSK1321561],14,89,81,5,38,0,0,3,12,0,0,10,99.7,76,35,94.7,82,41,0,13
NCCCC(NC(=O)c1cc(Br)c(-c2ccnc3[nH]ccc23)s1)c1ccccc1.O=C(O)C(F)(F)F.O=C(O)C(F)(F)F (stereo not shown) [GSK1287544],57,97.2,94.8,27,20,0,0,0,0,8,3,0,0,2,17,94.2,28,61,0,48
Cn1cc(-c2ccc3c(c2)CCN3C(=O)Cc2cccc(F)c2)c2c(N)ncnc21 [GSK2603358],28,0,38,0,0,0,0,0,12,14,0,32,69,30,22,50,0,0,0,15
Cc1occc1-c1ncc(OC[C@@H](N)Cc2c[nH]c3ccccc23)cc1-c1ccc2[nH]nc(C)c2c1.O=C(O)C(F)(F)F [GSK682037],76,95.5,93.7,0,8,0,0,0,2,10,14,0,0,5,1,67,95,0,0,15
FC(F)(F)c1ccc(/C=C/c2cncnc2Nc2ccc3[nH]c(Cc4ccccc4)nc3c2)cc1 [GW709199],2,0,4,0,0,0,0,0,11,9,7,21,0,36,0,0,0,0,7,0
Cl.Cl.NCC(NCc1ccc(-c2ccnc3[nH]ccc23)s1)c1ccccc1 (stereo not shown) [GSK1321565],0,0,33,39,37,0,67,32,71,21,0,0,0,34,0,25,81,75,6,38
